Screening data from PubChem.
Shown are actives, neighbours in structure and some others; about 1.1% of the full set was active somewhere.
OPRM1-OPRD1 inv – inverse agonists of MOR-DOR heterodimerization, primary screen, cell-based, luminescence; inhibition, % at 9.3 µM; cell-based MOR-DOR heterodimer luminescence, inverse agonism; hit rate 0.21% among 340,000; Mu-type opioid receptor (Homo sapiens) + Delta-type opioid receptor (Homo sapiens), …; AID 504357, 2011; in the data active means inhibition above about 22%, passing the limit was not always enough;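 further: 0% = cells with DMSO and 100% = wells without cells with DMSO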
HTR5A inv ctr – HTR5A inverse agonists in luminescence cell assay, primary screen, counter-screen for OPRM1-OPRD1 heterodimer inverse agonist project, full-deck HTS; AID 504634, 2011; HTR5A cell line, inverse agonism; hit rate 0.083% among 340,000; inhibition, % at 9.3 µM; 5-hydroxytryptamine receptor 5A (Homo sapiens), P47898; in the data active means inhibition mostly above about 23%, no sharp cut-off; inactive means mostly below about 18%;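 further: 0% = cells with DMSO and 100% = no-cell wells with DMSO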
Target sequence (P47898 whole entry, looked up): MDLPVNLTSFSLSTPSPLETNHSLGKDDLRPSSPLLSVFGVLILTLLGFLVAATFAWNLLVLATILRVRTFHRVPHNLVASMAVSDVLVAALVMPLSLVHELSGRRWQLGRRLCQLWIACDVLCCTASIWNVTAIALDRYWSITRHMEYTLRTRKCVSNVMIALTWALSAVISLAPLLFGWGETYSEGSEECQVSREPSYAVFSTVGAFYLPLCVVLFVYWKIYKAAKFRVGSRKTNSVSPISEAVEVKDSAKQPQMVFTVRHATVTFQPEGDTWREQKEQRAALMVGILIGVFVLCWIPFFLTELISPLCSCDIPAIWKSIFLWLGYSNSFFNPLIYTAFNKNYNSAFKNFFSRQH
OPRM1-OPRD1 ag – agonists of OPRM1-OPRD1 heterodimerization, primary screen, cell-based, luminescence; Mu-type opioid receptor (Homo sapiens) + Delta-type opioid receptor (Homo sapiens), …; cells; activation, % at 9.3 µM; hit rate 0.3% among 340,000; in the data active means activation above about 18%;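 further: 0% = vehicle-treated cells and 100% = reference agonist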
HTR5A ag ctr – HTR5A agonists in luminescence cell assay, primary screen, counter-screen for OPRM1-OPRD1 heterodimer agonist project, full-deck HTS. 5-hydroxytryptamine receptor 5A (Homo sapiens), P47898. cell-based. activation, % at 9.3 µM. hit rate 0.61% among 340,000. AID 504692, 2011; in the data active means activation mostly above about 9.5%, no sharp cut-off; inactive means mostly below about 7.6%;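 further: 0% = cells with vehicle only and 100% = reference agonist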
* hit, by the source's call.

c1ccc(Nc2nc(N3CCCC3)nc(N3CCCC3)n2)cc1 was read as OPRM1-OPRD1 inv -8, HTR5A inv ctr 20, OPRM1-OPRD1 ag 2 and HTR5A ag ctr 13*.
CCOC(=O)C1CCN(CC(O)COCc2ccc(Cl)cc2)CC1 (stereo not drawn) was read as OPRM1-OPRD1 inv 15, HTR5A inv ctr -44, OPRM1-OPRD1 ag -3 and HTR5A ag ctr 12*.
For CC1CC(=O)c2c(cc3c(-c4c(O)cc(O)c5c(O)c6c(cc45)OC(C)CC6=O)c(O)cc(O)c3c2O)O1 (stereo not drawn) the results were OPRM1-OPRD1 inv -412, HTR5A inv ctr 13, OPRM1-OPRD1 ag 82* and HTR5A ag ctr 17*.
Screening CC[C@@H](C(=O)[C@@H](C)[C@@H](O)[C@H](C)CCc1ccc(C)c(O)c1C(=O)O)[C@H]1O[C@](CC)([C@H]2CC[C@](O)(CC)[C@H](C)O2)C[C@@H]1C returned OPRM1-OPRD1 inv inactive, HTR5A inv ctr -143, OPRM1-OPRD1 ag 102* and HTR5A ag ctr 40*.
`C[C@H]1COC(=O)[C@@H](CC(=O)OC(C)(C)C)C/C=C\C[C@@H](CC(=O)N(CCO)Cc2ccccc2)C(=O)N1` gave OPRM1-OPRD1 inv 8, HTR5A inv ctr -5, OPRM1-OPRD1 ag -1 and HTR5A ag ctr 2.
For O=C(Cn1ccccc1=O)Nc1ccc(Cl)c(S(=O)(=O)N2CCCCC2)c1 the results were OPRM1-OPRD1 inv 3, HTR5A inv ctr -8, OPRM1-OPRD1 ag -1 and HTR5A ag ctr 0.
For Nc1nc(CCl)nc(Nc2ccccc2)n1 the results were OPRM1-OPRD1 inv 12, HTR5A inv ctr 0, OPRM1-OPRD1 ag -3 and HTR5A ag ctr 0.
For COC(=O)C1=C(C)NC(C)=C(C(=O)OC)C1C(=O)OCc1nnc(-c2ccccc2Cl)o1 the results were OPRM1-OPRD1 inv 7, HTR5A inv ctr 2, OPRM1-OPRD1 ag -1 and HTR5A ag ctr -1.
`O=C(O)c1ccc(NC2=C/C(=N/S(=O)(=O)c3ccccc3)c3ccccc3C2=O)cc1` gave OPRM1-OPRD1 inv -144, HTR5A inv ctr 25, OPRM1-OPRD1 ag 28* and HTR5A ag ctr -3.
O=C(NNC(=O)c1cccc2ccccc12)c1ccc(-c2ccccc2)cc1 was read as OPRM1-OPRD1 inv -33, HTR5A inv ctr -52, OPRM1-OPRD1 ag 6 and HTR5A ag ctr 13*.
`COc1ccc(Cc2nc(-c3ccc(-n4cccc4)cc3)no2)cc1OC` gave OPRM1-OPRD1 inv -5, HTR5A inv ctr -32, OPRM1-OPRD1 ag 1 and HTR5A ag ctr 11*.
`Nc1nc(Br)c2c(F)cccc2c1-c1ccc(Cl)cc1` gave OPRM1-OPRD1 inv -56, HTR5A inv ctr -39, OPRM1-OPRD1 ag 10 and HTR5A ag ctr 11*.
For CCN(C(=O)COC(=O)c1nc(Cl)ccc1Cl)C1CCS(=O)(=O)C1 (stereo not drawn) the results were OPRM1-OPRD1 inv 1, HTR5A inv ctr 5, OPRM1-OPRD1 ag 0 and HTR5A ag ctr -2.
Screening O=C(N/N=C/c1ccc2ncccc2c1)c1cccc([N+](=O)[O-])c1 returned OPRM1-OPRD1 inv -15, HTR5A inv ctr -3, OPRM1-OPRD1 ag 2 and HTR5A ag ctr 4.
`Cn1c2ccccc2c2nnc(NN)nc21` gave OPRM1-OPRD1 inv -5, HTR5A inv ctr 12, OPRM1-OPRD1 ag 1 and HTR5A ag ctr -5.
`CCN1C(Nc2ccccc2)=NC[C@@H]1C` gave OPRM1-OPRD1 inv -1, HTR5A inv ctr -6, OPRM1-OPRD1 ag 0 and HTR5A ag ctr 13*.
For O=C(NCc1ccccc1Cl)c1ccc(S(=O)(=O)N2CCCC2)cc1 the results were OPRM1-OPRD1 inv 20, HTR5A inv ctr 4, OPRM1-OPRD1 ag -5 and HTR5A ag ctr 11*.
For Cc1ccccc1C(=O)c1ccc2c(c1)n(C)c(=O)n2C the results were OPRM1-OPRD1 inv -2, HTR5A inv ctr 19, OPRM1-OPRD1 ag 0 and HTR5A ag ctr 12*.
`N#Cc1c(C(F)(F)F)cc(-c2ccccc2Cl)[nH]c1=O` gave OPRM1-OPRD1 inv -5, HTR5A inv ctr -20, OPRM1-OPRD1 ag 1 and HTR5A ag ctr 12*.
`CC(C)(C)C(=O)NC(CC(=O)O)c1ccccc1` (stereo not drawn) gave OPRM1-OPRD1 inv 0, HTR5A inv ctr 1, OPRM1-OPRD1 ag 0 and HTR5A ag ctr 0.
Screening Cc1cccc2c1N(CCCOc1ccc(C(C)(C)C)cc1)C(=O)C2=O returned OPRM1-OPRD1 inv 30*, HTR5A inv ctr -14, OPRM1-OPRD1 ag -5 and HTR5A ag ctr 5.
`CC(=O)c1ccc(OCCCC(=O)NCC(c2ccco2)N(C)C)cc1` (stereo not drawn) gave OPRM1-OPRD1 inv 14, HTR5A inv ctr -11, OPRM1-OPRD1 ag -3 and HTR5A ag ctr 4.
`O=C(COc1ccc(Cl)cc1Cl)Nc1cccnc1` gave OPRM1-OPRD1 inv 10, HTR5A inv ctr 3, OPRM1-OPRD1 ag -2 and HTR5A ag ctr -1.
c1ccc2c(c1)NC1(CCCCC1)n1c-2nc2ccccc21 was read as OPRM1-OPRD1 inv -6, HTR5A inv ctr 13, OPRM1-OPRD1 ag 1 and HTR5A ag ctr 14*.
For CSc1cccc(NC(=O)CNC(=O)c2ccc3c(c2)OCO3)c1 the results were OPRM1-OPRD1 inv 4, HTR5A inv ctr 24, OPRM1-OPRD1 ag -1 and HTR5A ag ctr 10*.
Screening COc1ccc(-c2nonc2NC(=O)c2ccco2)cc1OC returned OPRM1-OPRD1 inv 8, HTR5A inv ctr 8, OPRM1-OPRD1 ag -2 and HTR5A ag ctr -4.
Screening O=C(CCl)N1N=C(c2ccco2)CC1c1cccs1 (stereo not drawn) returned OPRM1-OPRD1 inv -1, HTR5A inv ctr 8, OPRM1-OPRD1 ag 0 and HTR5A ag ctr 0.
Cc1ccc(NC(=O)c2ccc(Cl)c(S(=O)(=O)NCC3CCCO3)c2)c(O)c1 (stereo not drawn) was read as OPRM1-OPRD1 inv 12, HTR5A inv ctr -19, OPRM1-OPRD1 ag -2 and HTR5A ag ctr -1.
O=C(c1ccccc1)c1c2c(cc3sc4ccccc4[n+]13)-c1cccc3cccc-2c13 was read as OPRM1-OPRD1 inv -481, HTR5A inv ctr -64, OPRM1-OPRD1 ag 90* and HTR5A ag ctr 33*.
For O=C(N/C(=C/c1ccccc1Cl)C(=O)N1CCCC1)c1ccccc1 the results were OPRM1-OPRD1 inv -1, HTR5A inv ctr 3, OPRM1-OPRD1 ag 0 and HTR5A ag ctr 14*.
Screening Cc1ccc(N=C2C(=O)Nc3ccc(C)c(Br)c32)cc1 returned OPRM1-OPRD1 inv 67*, HTR5A inv ctr 28, OPRM1-OPRD1 ag -13 and HTR5A ag ctr -8.
For Cc1ccc(-c2csc(Cc3nc(-c4cc5ccccc5oc4=O)cs3)n2)cc1 the results were OPRM1-OPRD1 inv -18, HTR5A inv ctr 2, OPRM1-OPRD1 ag 3 and HTR5A ag ctr -1.
Screening c1ccc(CNc2nc(-c3ccccc3)nc3ccccc23)cc1 returned OPRM1-OPRD1 inv -16, HTR5A inv ctr -19, OPRM1-OPRD1 ag 3 and HTR5A ag ctr 5.
CC#CCN(Cc1ccco1)C(=O)c1ccc(OC2CCN(Cc3ccccn3)CC2)cc1 was read as OPRM1-OPRD1 inv 12, HTR5A inv ctr -30, OPRM1-OPRD1 ag -2 and HTR5A ag ctr 9.8*.
